miR-122 inh = miR-122 suppressors via Renilla sensor increase, primary screen, cell-based, Huh7 psiCHECK-miR122, Renilla luciferase, single point; 48 h; activation, % at 12.5 µM; 340,000 compounds, 0.14% hits; AID 623901, 2012;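 active means mean activation of 30% or more, with every replicate also reaching 30%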;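 further: higher luciferase signal means stronger suppression of miR-122 activity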
Each line names hits and unclear results; the compound was inactive in the other large screens. The sample as a whole holds a higher share of hits than the screen did.

C[C@@H]1CN([C@H](C)CO)C(=O)c2cc(C#CCc3ccccc3)cnc2O[C@@H]1CN(C)Cc1cccc(C(=O)O)c1	none
Cc1ccccc1OCC(O)CNC1CCC(NCC(O)COc2ccccc2C)CC1 (stereo not given)	miR-122 inh 31.4
COCC(=O)N(C)C[C@H]1Oc2cc(-c3ccc(C#N)cc3)ccc2S(=O)(=O)N([C@@H](C)CO)C[C@H]1C	miR-122 inh 50.8
O=S(=O)(c1ccc(F)cc1)N1C[C@H]2[C@@H](c3ccccc31)[C@@H](CO)N2Cc1ccc2c(c1)OCO2	none
C/C=C/c1ccc2c(c1)O[C@H](CN(C)C(=O)c1cccnc1)[C@H](C)CN([C@@H](C)CO)S2(=O)=O	none
CC(=O)Nc1ccc(-c2cc(-c3ccc(NC(C)=O)cc3)nc(-c3ccc(NC(C)=O)cc3)n2)cc1	miR-122 inh 31.9
CCCC#Cc1ccc2c(c1)O[C@@H](CN(C)C(=O)c1cccnc1)[C@@H](C)CN([C@H](C)CO)S2(=O)=O	none
COCC#Cc1cnc2c(c1)C(=O)N([C@H](C)CO)C[C@@H](C)[C@H](CN(C)Cc1ccccc1)O2	none
COc1cccc(-c2cnc3c(c2)C(=O)N([C@H](C)CO)C[C@H](C)[C@H](CN(C)C(=O)Nc2cccc4ccccc24)O3)c1	none
O=C(Nc1ccc(N2CCOCC2)c(S(=O)(=O)Nc2cc(Cl)ccc2Cl)c1)c1cccnc1	none
CNC[C@@H]1Oc2cc(C#Cc3cccc(OC)c3)ccc2S(=O)(=O)N([C@@H](C)CO)C[C@H]1C	none
C[C@@H]1CN([C@@H](C)CO)S(=O)(=O)c2ccc(C#CC3(O)CCCC3)cc2O[C@@H]1CN(C)C(=O)Nc1ccc(F)cc1	none
CCCC#Cc1cnc2c(c1)C(=O)N([C@H](C)CO)C[C@@H](C)[C@H](CN(C)Cc1ccccc1)O2	none
CCCNC(=O)N1C[C@H]2[C@@H](c3ccccc31)[C@@H](CO)N2Cc1ccc(F)cc1	none
CO[C@@H]1CN(C)C(=O)c2cc(NS(=O)(=O)c3ccccc3)ccc2OC[C@H](C)N(C)C[C@H]1C	none
CCC(=O)N1[C@H](CN(CC)C(=O)c2cccc(F)c2)[C@H](c2ccccc2)[C@@H]1CO	none
C[C@@H]1CN([C@H](C)CO)S(=O)(=O)c2ccc(Br)cc2O[C@H]1CN(C)Cc1ccccn1	none
CN1C(=O)c2cc(NC(=O)Cc3ccccc3)ccc2OC[C@@H]2O[C@@H](CC(=O)NCC3CC3)CC[C@@H]21	none
O=S(Cc1ccccc1)CC(O)(c1ccc(Cl)cc1)c1ccc(Cl)cc1 (stereo not given)	none
C[C@@H]1CN([C@@H](C)CO)S(=O)(=O)c2ccc(-c3ccc(C(=O)N(C)C)cc3)cc2O[C@@H]1CN(C)Cc1ccc2c(c1)OCO2	none
C[C@@H]1CN([C@@H](C)CO)C(=O)c2cc(C#Cc3ccccn3)cnc2O[C@H]1CN(C)C(=O)c1cnccn1	none
COCC(=O)N(C)C[C@@H]1Oc2cc(-c3ccccc3)ccc2S(=O)(=O)N([C@@H](C)CO)C[C@H]1C	none
C[C@H]1CN([C@@H](C)CO)S(=O)(=O)c2ccc(C#CC3(O)CCCC3)cc2O[C@H]1CN(C)C(=O)Nc1ccc(F)cc1	none
COc1ccc(S(=O)(=O)N(C)C[C@@H]2Oc3cc(-c4cccc(F)c4)ccc3S(=O)(=O)N([C@@H](C)CO)C[C@H]2C)cc1	miR-122 inh 39.7
C[C@H](CO)N1C[C@H](C)[C@@H](CN(C)C(=O)c2cccnc2)Oc2ncc(/C=C/c3ccccc3)cc2C1=O	none
CC(=O)N1[C@H](CN(C(=O)c2ccc(F)cc2)C(C)C)[C@H](c2ccccc2)[C@@H]1CO	miR-122 inh 67
C[C@@H]1CN([C@H](C)CO)C(=O)c2cc(-c3ccccc3F)cnc2O[C@@H]1CN(C)C(=O)C1CCCCC1	none
Cc1cc(C)c2c(c1)/C(=C/C(=O)c1ccc(Br)s1)C(=O)N2	miR-122 inh 42.9
CC(C)NC(=O)N(C)C[C@@H]1Oc2cc(C3=CCCCC3)ccc2S(=O)(=O)N([C@H](C)CO)C[C@@H]1C	none
COc1ccc(OC)c(-c2cc(C3CCN(c4cc(Cl)nc(N)n4)CC3)[nH]n2)c1	miR-122 inh 46.3
COCC(=O)N(C)C[C@H]1Oc2cc(-c3ccccc3F)ccc2S(=O)(=O)N([C@H](C)CO)C[C@H]1C	miR-122 inh 46.4
CN(C)S(=O)(=O)n1cc(/C=C(\NC(=O)c2ccccc2Cl)C(=O)NCCCn2ccnc2)c2ccccc21	none
O=C(Nc1ccccc1F)N1C[C@H]2[C@@H](c3ccccc31)[C@@H](CO)N2C(=O)c1ccc(F)cc1	none
C[C@@H]1CN([C@H](C)CO)S(=O)(=O)c2ccc(C#CCC3CCCC3)cc2O[C@H]1CN(C)C(=O)c1ccccn1	none
CNC[C@@H]1Oc2cc(C#CCC3CCCC3)ccc2S(=O)(=O)N([C@@H](C)CO)C[C@H]1C	none
C[C@H]1CN([C@@H](C)CO)C(=O)c2cc(C#CC3(O)CCCC3)cnc2O[C@@H]1CN(C)S(C)(=O)=O	none
CC(C)NC(=O)N(C)C[C@@H]1Oc2cc(C3=CCCCC3)ccc2S(=O)(=O)N([C@@H](C)CO)C[C@H]1C	none

Bioassay records (PubChem BioAssay)
